# Data from PubChem BioAssay (EPA / NIEHS).
# Inconclusive results are not listed. Activity calls are given as the source filed them. Rule for the calls, unless noted: active = hit-call score of the fitted dose curve at least 0.9, where 1 is the maximum; inconclusive = response in the unintended direction; inactive = score below 0.9.
# Columns and labels:
# [1] = Tanguay_ZF_120hpf_SWIM_legacy: (Legacy) Oregon State University Tanguay Lab 120 Hour Post-fertilization zebrafish Assay for Swim Bladder Malformation (AID 2283654);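 note: swim bladder malformation in each larva scored yes or no under brightfield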
# Procedure, shortened: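 Static waterborne exposure of single dechorionated Tropical 5D zebrafish embryos, 6–120 hpf, 28C, 0.64% DMSO final. Read-out: swim bladder malformation, present/absent, relative to DMSO negative control; trimethyltin chloride 5uM served as positive control.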
# [2] = Tanguay_ZF_120hpf_TRUN_legacy: (Legacy) Oregon State University Tanguay Lab 120 Hour Post-fertilization zebrafish Assay for Truncated Body (AID 2283655)
# Procedure, shortened: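 Binary presence/absence of truncated body is recorded at 120 hpf by brightfield, with non-mortality endpoints skipped after death. Exposure is static from 6 hpf in sealed dark plates at 28C, using dechorionated wild-type zebrafish, 0.64% DMSO.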
# [3] = test system: Thyroperoxidase (TPO), gene 54314; test: CCTE_Simmons_AUR_rTPO: CCTE's Amplex UltraRed Assay for Thyroperoxidase (TPO) Inhibition, Simmons Lab (AID 2283662);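 note: potency for loss of signal meaning inhibition of peroxidase activity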
# Procedure, shortened: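 Cell-free peroxidase activity assay using rat thyroid gland microsomes with excess H2O2 (300 uM) and 25 uM Amplex UltraRed. Compounds tested from 5 nM to 87.5 uM; fluorescence measured after 30 min at 37C, analysed relative to DMSO baseline.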
# [4] = CCTE_Simmons_CellTiterGLO_HEK293T: Viability Assessment in CCTE's Assays for Thyroperoxidase (TPO) Inhibition, Simmons Lab (AID 2283665);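 for AC50: cells exposed to compound for 24 h before readout; actives reduce ATP signal below DMSO vehicle meaning cytotoxicity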
# Procedure, shortened: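 Luciferase-coupled ATP content after 24 h exposure gives viability; 8-point series from 5 nM to 87.5 uM final in 0.5% DMSO. Human HEK293T cells, 1% FBS medium, three biological replicates, dichlone positive control.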
# [5] = Tanguay_ZF_120hpf_TR_legacy: (Legacy) Oregon State University Tanguay Lab 120 Hour Post-fertilization zebrafish Assay for Touch Response (AID 2283667)
# Procedure, shortened: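 Readout is presence or absence of touch response in 120 hpf zebrafish larvae, assessed by brightfield observation after continuous static exposure at 28C. Final vehicle was 0.64% (vol/vol) DMSO.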
# [6] = CCTE_Padilla_ZF_144hpf_TERATOSCORE: (Legacy) CCTE's 144 Hour Post-fertilization zebrafish Assay Teratoscore, Padilla Lab (AID 2283679; active = hit-call score of the fitted dose curve at least 0.9, where 1 is the maximum; inactive = score below 0.9;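 note: zebrafish embryos with chorions exposed by immersion from 6-8 hpf to 5 dpf with daily renewal; teratogenicity score from eye scoring of death hatching and malformations at 144 hpf; higher score means more developmental defects relative to DMSO baseline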)
# Procedure, shortened: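 Larvae scored by eye at 144 hpf for death, hatching and malformations after a day in clean Hanks'. Before that, daily-renewed exposure at 80 uM (0.4% DMSO, 26C) from roughly 6-8 hpf through 5 dpf, 4 embryos per chemical.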
# [7] = STM_H9_OrnithineISnorm_perc: Stemina devTOX quickPredict H9 human embryonic stem cell (hESC)-based Assay for Ornithine (ORN) Metabolite Biomarker, Normalized (AID 2283712; active = hit-call score of the fitted dose curve at least 0.9, where 1 is the maximum; inactive = score below 0.9;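 note: ornithine released into spent medium during last day measured by mass spectrometry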)
# Procedure, shortened: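 Ornithine in spent medium from the last 24 h of a 72 h exposure, deproteinised and quantified by UPLC-HRMS against an isotope-labelled internal standard, expressed relative to 0.1% DMSO. Pluripotent H9 cells; compound refreshed every 24 h.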
# [8] = STM_H9_CystineISnorm_perc: Stemina devTOX quickPredict H9 human embryonic stem cell (hESC)-based Assay for Cystine (CYSS) Metabolite Biomarker, Normalized (AID 2283713; active = hit-call score of the fitted dose curve at least 0.9, where 1 is the maximum; inactive = score below 0.9)
# Procedure, shortened: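 Cystine in spent media from the last 24 h of a 72 h H9 hESC exposure (daily re-dosing), measured by UPLC-HRMS. Values normalized to isotopic internal standard, then to 0.1% DMSO; viability via CellTiter-Fluor.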
# [9] = STM_H9_OrnCyssISnorm_ratio: Stemina devTOX quickPredict H9 human embryonic stem cell (hESC)-based Assay for Ornithine (ORN):Cystine (CYSS) Ratio (AID 2283714)
# Procedure, shortened: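 H9 hESC, 72h, q24h re-dose; last-day media → acetonitrile deproteinization → UPLC-HRMS. ORN:CYSS ratio from isotope-normalized EIC areas, vs 0.1% DMSO; MTX references on each plate.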
# [10] = Tanguay_ZF_120hpf_ActivityScore_legacy: (Legacy) Oregon State University Tanguay Lab 120 Hour Post-fertilization zebrafish Assay Score for Activity (AID 2283742);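 for AC50: dechorionated Tropical 5D wild-type zebrafish embryos held singly per well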
# Procedure, shortened: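 In this whole-embryo screen, dechorionated zebrafish were exposed from 6 hpf until 120 hpf at 28C under a 0.64% DMSO vehicle. Developmental malformations and death were recorded by brightfield microscopy as binary endpoints.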
# [11] = Tanguay_ZF_120hpf_NC_legacy: (Legacy) Oregon State University Tanguay Lab 120 Hour Post-fertilization zebrafish Assay for Notochord and Tail Malformation (AID 2283656)
# Procedure, shortened: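 Binary scoring of notochord distortion by brightfield microscopy; embryos dying were not scored. Wild-type Tropical 5D embryos, chorion removed, exposed singly and statically from 6 to 120 hpf, 28C, sealed, 0.64% DMSO.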
# [12] = CEETOX_H295R_MTT_cell_viability: Viability Assessment in the CeeTox HT-H295R MTT Assay (AID 2283718; active = hit-call score of the fitted dose curve at least 0.9, where 1 is the maximum; inactive = score below 0.9)
# Procedure, shortened: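 H295R cells prestimulated 48 h with 10 uM forskolin, then exposed 48 h to test chemical (0.1% DMSO final). Viability by MTT (0.5 mg/ml, 4 h, 37 C), absorbance 570/650 nm; percent change versus DMSO, bidirectional fit.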
# [13] = ArunA_CellTiter_hNP: Viability Assessment in the ArunA Biomedical's Oris Neural Crest (hNC) Cell Migration Assay (AID 2283753)
# Procedure, shortened: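 Viability read with CellTiter 96 Aqueous One after 72 h chemical exposure of human hNP1 neuroprogenitors, which were plated on Matrigel in LIF/bFGF medium 16 h beforehand. Endpoint fitted in positive direction relative to DMSO.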
structure (smiles),measurement,setting,value
CN(C[C@@H](CC[N+]12CCC(C3CCCCC3)(CC1)CC2)c1ccc(Cl)c(Cl)c1)C(=O)c1cc(C(F)(F)F)cc(C(F)(F)F)c1,outcome,[1],inactive
same,outcome,[2],inactive
same,AC50,[3],43.8 µM (active)
same,AC50,[4],9.54 µM (active)
same,outcome,[5],inactive
same,AC50,[6],4.91 µM (active)
same,AC50,[7],7.48 µM (active)
same,AC50,[8],16.4 µM (active)
same,AC50,[9],14.4 µM (active)
same,AC50,[10],46.9 µM (active)
Cc1cccc2ccccc12,outcome,[1],inactive
same,outcome,[2],inactive
same,outcome,[11],inactive
same,outcome,[5],inactive
same,outcome,[10],inactive
COc1cccc([C@H](O)C2CCN(CCc3ccc(F)cc3)CC2)c1OC,outcome,[2],inactive
same,outcome,[11],inactive
same,outcome,[5],inactive
same,AC50,[6],124 µM (active)
same,outcome,[7],inactive
same,AC50,[8],6.34 µM (active)
same,AC50,[9],10 µM (active)
same,outcome,[12],inactive
same,outcome,[10],inactive
CC(O)CC(C)(C)O (centres undefined),outcome,[1],inactive
same,outcome,[2],inactive
same,outcome,[11],inactive
same,outcome,[10],inactive
c1ccc2ccccc2c1,outcome,[1],inactive
same,outcome,[2],inactive
same,outcome,[11],inactive
same,outcome,[5],inactive
same,outcome,[10],inactive
O=C=NCCCCCCN=C=O,outcome,[2],inactive
same,AC50,[7],0.0164 µM (active)
same,outcome,[8],inactive
same,outcome,[9],inactive
same,outcome,[10],inactive
CO[C@H]1/C=C/O[C@@]2(C)Oc3c(C)c(O)c4c(O)c(c(/C=N/N5CCN(C)CC5)c(O)c4c3C2=O)NC(=O)/C(C)=C\C=C\[C@H](C)[C@H](O)[C@@H](C)[C@@H](O)[C@@H](C)[C@H](OC(C)=O)[C@@H]1C,outcome,[1],inactive
same,outcome,[2],inactive
same,AC50,[3],3.3 µM (active)
same,outcome,[4],inactive
same,outcome,[5],inactive
same,outcome,[7],inactive
same,AC50,[8],3.27 µM (active)
same,AC50,[9],4.04 µM (active)
same,outcome,[12],inactive
same,outcome,[10],inactive
Clc1ccccc1C(c1ccccc1)(c1ccccc1)n1ccnc1,outcome,[1],inactive
same,outcome,[11],inactive
same,AC50,[5],25 µM (active)
same,outcome,[12],inactive
same,outcome,[10],inactive
COCC(C)OCC(C)OCC(C)O (centres undefined),outcome,[1],inactive
same,outcome,[2],inactive
same,outcome,[11],inactive
same,outcome,[5],inactive
same,outcome,[10],inactive
CC(C)(c1cc(Br)c(O)c(Br)c1)c1cc(Br)c(O)c(Br)c1,outcome,[2],inactive
same,outcome,[11],inactive
same,AC50,[3],18.5 µM (active)
same,AC50,[4],14.7 µM (active)
same,outcome,[5],inactive
same,outcome,[7],inactive
same,outcome,[8],inactive
same,outcome,[9],inactive
same,outcome,[12],inactive
same,AC50,[10],1.99 µM (active)
same,outcome,[13],inactive
